Bioassay records: PubChem, National Center for Advancing Translational Sciences (NCATS)
SARS PLpro yeast: qHTS of Yeast-based Assay for SARS-CoV PLP. S. cerevisiae expressing SARS-CoV PLpro, growth rescue. Potency, µM (doses to about 32.9 µM), usual class: activators. hit rate 0.19% among 330,000. AID 485353, 2010; calls by dose curve; note: nearly all actives have a fitted effect of over 55% in size
Cycloheximide cs: Cycloheximide Counterscreen for Small Molecule Inhibitors of Shiga Toxin; cell reporter, cycloheximide protein synthesis inhibition counterscreen; max response, %; hit rate 12% among 300,000; AID 2314, 2010; in the data active = max response mostly above about 13%, no sharp cut-off; inactive = mostly below about 14%; note: read at 38.3 µM for the half of the compounds with a filed dose
Pf growth 96h: Primary qHTS for delayed death inhibitors of the malarial parasite plastid, 96 hour incubation; AID 504834, 2011; P. falciparum luciferase reporter growth, 96 h; hit rate 6.9% among 320,000; Potency, µM (top dose mostly 28.7 µM), usual class: inhibitors
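Erythrocytes infected with luciferase-expressing P. falciparum were dispensed at 2% hematocrit and 0.05% parasitemia (final), then incubated with compounds 96 hours at 37 C in 5% CO2. Luminescence after detection reagent addition reported growth.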
AMA1-RON2 inh: qHTS for Inhibitors of AMA1-RON; Towards Development of Antimalarial Drug Lead: Primary Screen; hit rate 0.2% among 360,000; AlphaScreen AMA1-biotinylated RON2 peptide binding; Potency, µM (series often up to 58.2 µM), usual class: inhibitors; note: nearly all actives have a fitted effect of over 45% in size
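AMA1 (3D7) with his tag at 25 nM final met compounds first, then biotinylated RON2 peptide at 25 nM; detection used donor plus acceptor beads, 10 µg/mL apiece, read by AlphaScreen after 30 min at room temperature.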
Shiga inhibitor: A qHTS for Small Molecule Inhibitors of Shiga Toxin | Vero cells, Shiga toxin protein synthesis inhibition reporter | inhibition, % at 38.7 µM | hit rate 9.2% among 290,000; in the data active = inhibition mostly above about 28%, no sharp cut-off; inactive = mostly below about 43%
Pf growth 48h: Primary qHTS for delayed death inhibitors of the malarial parasite plastid, 48 hour incubation; AID 504832, 2011; P. falciparum luciferase growth in erythrocytes, 48 h; hit rate 5.9% among 310,000; Potency, µM (highest dose often 28.7 µM), most hits filed as inhibitors
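Parasite viability was followed by luminescence of a genomically integrated firefly luciferase. Cultures held 0.1% parasitemia at 2% hematocrit (final), incubated under 5% CO2 at 37 C.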
Numbers stand for hits; . = inactive; ? = inconclusive; / = no result given; [ ] = another dose, or the depositor's remark. Shown are actives, neighbours in structure and some others; about 19% of the full set was active somewhere. Unless noted, calls come from the whole dose curve; as a rule, active = well fitted curve in the direction sought with a large enough effect; inconclusive = small, poorly fitted or top-dose-only effect, or another doubt; inactive = no such curve, though single readings can be large; an effect the other way counts as inactive or inconclusive.

SMILES	SARS PLpro yeast	Cycloheximide cs	Pf growth 96h	AMA1-RON2 inh	Shiga inhibitor	Pf growth 48h
CCCCC(CC)CNC(=O)c1cccs1 (stereo unspecified)	.	.	4.7µM	.	.	5.2µM
Oc1ccc(C2N=C(c3ccccc3)NC(c3ccccc3)=N2)cc1	.	.	12µM	.	.	.
N=C(N)n1cccn1	/	/	.	/	/	.
CCNCC(=O)N1c2ccccc2CCc2ccc(NC(=O)OCC)cc21	.	.	.	.	.	10.4µM
CCc1ccc(C(O)c2ncc(-c3ccc(C)cc3)[nH]2)cc1 (stereo unspecified)	/	/	/	.	/	/
C/C(=N\Nc1nc2ccccc2[nH]1)c1cc2ccccc2o1	.	24.6	?	.	39.3	.
COc1ccc(CCNC(=O)C2Cc3ccccc3C(=O)O2)cc1 (stereo unspecified)	.	.	.	.	.	?
Cc1c(C=O)c(Cl)n(C)c(=O)c1C#N	.	.	.	.	.	.
CCOc1[nH]n(-c2ccccc2)c(=O)c1C=Nc1ccccc1	.	.	3.7µM	.	.	.
CCCCOCCCNC(=O)C[C@@H]1C[C@@]2(C(=O)OCC)CCC=C2N(Cc2cccc3ccccc23)C1=O	/	/	/	.	/	/
O=C(OCC(=O)N1CCc2ccccc21)c1c2c(nc3ccccc13)CCCC2	.	34	?	.	62	8.3µM
CC(=O)N1CCN(C(C)=O)c2ccccc21	/	/	/	.	/	/
CC(C(=O)Nc1ccccc1C(=O)N1CCOCC1)N(c1ccccc1)S(C)(=O)=O (stereo unspecified)	.	.	.	.	.	.
C/C(=N\NC(=O)c1ccn(C)n1)c1cccc(NC(=O)c2ccc(C)s2)c1	.	32	.	.	77	.
COc1ccc(-c2ccc(SCC(=O)NC3CCCCC3)nn2)cc1OC	.	37	.	.	65	.
Cc1ccc(NC(=O)CS(=O)CC(=O)N(C(C)C(=O)NC2CCCCC2)C(C)(C)C)cc1 (stereo unspecified)	.	.	.	.	.	?
O=C(Nc1sc2c(c1C(=O)c1ccccc1)CCCC2)c1cccnc1	.	.	0.37µM	.	.	.
COc1ccc(N(C(=O)CNC(=O)c2cccs2)C(C(=O)NC2CCCC2)c2ccncc2)cc1 (stereo unspecified)	.	.	13µM	.	.	.
CCSc1ccc(/C(N)=N/OC(=O)c2cccs2)cn1	.	45.6	.	.	88.4	.
C=CCCC(=O)N1CCC(CCC(=O)NC2CC2)CC1	.	.	.	.	.	.
C#CCOCCOCCOCCNc1nc(N2CCOCC2)nc(N2CCN(C(=O)CCCCCCCCCCNC(=O)[C@@H]([C@H](C)O)n3cc(C)nn3)CC2)n1	.	/	?	.	/	?
COc1cccc(NC(=O)c2ccc(CN3CCOCC3)cc2)c1	.	22.3	.	.	.	.
Cc1cccc(C)c1NC(=O)C(c1ccncc1)n1c(=O)c(-c2ccccc2)nc2ccccc21 (stereo unspecified)	/	/	/	.	/	/
CCC(=NC1CCN(Cc2ccccc2)CC1)c1c(O)[nH]c(=O)[nH]c1=O	.	.	5.22µM	.	.	?
CCOc1ccccc1-c1nc(-c2ccc(NC(=O)c3ccc(Br)o3)cc2)no1	.	44	.	.	.	2.9µM
SMILES	SARS PLpro yeast	Cycloheximide cs	Pf growth 96h	AMA1-RON2 inh	Shiga inhibitor	Pf growth 48h
CN(c1ccccc1)c1ccc(/C=C(\CCC(=O)O)c2nc3ccccc3s2)cc1[N+](=O)[O-]	.	16	.	?	.	.
CN(Cc1cccc(Cl)c1Cl)C(=O)c1cc(S(=O)(=O)N2CCOCC2)ccc1F	.	/	/	.	/	/
CC1(C)CC(=O)C2=C(C1)NC(=O)CC2	/	/	/	.	/	/
O=C(CCN1CCN(c2ccccc2)CC1)N/N=C/c1ccc(O)c(O)c1O	.	.	.	?	.	.
COc1ccc(-c2cc(C(=O)Nc3ccc(OC)cc3OC)no2)cc1	.	.	.	.	.	.
CCn1c(SCC(N)=O)nc2sc3c(c2c1=O)CCN(C)C3	.	.	?	.	.	1.3µM
O=[N+]([O-])c1ccc(C[n+]2cccc(O)c2)cc1	.	/	.	.	/	.
C/C(=N\NC(=O)COc1ccccc1[N+](=O)[O-])c1cccc(NC(=O)c2ccncc2)c1	.	.	?	.	.	?
COc1ccc(/C=C/c2ccccc2)cc1[C@H]1[C@@H]2C=CCC[C@@]2(C)C(=O)N1Cc1ccccc1	.	20	?	.	44	10µM
COc1cccc(CN(C)C(=O)Cc2c[nH]c3ccccc23)c1OC	.	.	.	.	.	.
O=C(NCC(=O)N1CCc2ccccc2C1)c1ccc(Cl)cc1Cl	.	.	.	.	.	.
CC(=O)NC12CC3CC(C1)CC(C(=O)OCC(=O)Nc1ncc(Cl)cc1Cl)(C3)C2	.	.	11.7µM	.	.	?
CCOC(=O)Cn1c(N2CCOCC2)nc2c1c(=O)[nH]c(=O)n2C	.	.	12µM	.	.	.
COC(=O)C1=C(N)Oc2cc(C)n(Cc3cccnc3)c(=O)c2C1c1cccc(OC)c1OC (stereo unspecified)	.	.	/	.	.	.
CN1CCN(c2ccc(S(=O)(=O)N3CCCCC3)cc2NC(=O)COc2ccc(F)cc2)CC1	.	/	?	.	/	?
CCCn1c(=O)n(C)c(=O)c2c(SCC(=O)Nc3cc(C)on3)nc(C(C)(C)C)nc21	.	/	?	.	/	10µM
COc1ccc(CCn2c(=N)c(C(=O)NC3CCCC3)cc3c(=O)n4cccc(C)c4nc32)cc1	.	.	0.522µM	.	.	0.828µM
Cc1ccc(NC(=O)C2CCCN(c3ncccn3)C2)c(C)c1 (stereo unspecified)	.	33	13µM	.	49	.
COc1ccc(Cl)cc1NC(=O)CN1CCN(Cc2ccccc2)CC1	.	.	.	.	/	.
CN(C)S(=O)(=O)c1cccc(-c2cn3ccccc3n2)c1	.	.	10µM	.	.	.
Cc1cc(C)c2c(c1)NC(c1cc3c(cc1Br)OCO3)C1CC=CC21 (stereo unspecified)	.	.	.	?	.	13.1µM
COc1ccc(CCN2C(=O)CC(Cc3ccccc3)C2=O)cc1OC (stereo unspecified)	.	.	.	.	.	.
NC(=O)C1CC(=O)N(c2ccc(OCc3ccc(Cl)cc3Cl)cc2)C1 (stereo unspecified)	.	26	.	.	.	.
O=C(CNC(=O)c1ccc(Cl)cc1)NCCCn1ccnc1	.	.	?	.	.	10.4µM
c1ccc(-c2cc(-c3nnc4n3N=C(c3ccc5ccccc5c3)CS4)[nH]n2)cc1	.	.	?	.	.	12µM
COc1ccccc1NS(=O)(=O)c1cc(NC(=O)c2cc(F)c(F)c(F)c2F)ccc1N1CCOCC1	.	/	/	.	/	/
Cc1ccc(OCCN2C(=O)NC3(CCc4ccccc4C3)C2=O)cc1 (stereo unspecified)	.	.	.	.	.	.
N#C/C(=C\c1ccc(F)c(F)c1)C(=O)NC1CCCCC1	.	.	.	.	.	.
O=C(Nc1ccon1)Nc1cccc(Cl)c1Cl	.	9.6	.	.	.	.
Clc1ccc(CNc2ccc(CNc3ncn[nH]3)cc2)cc1	.	.	.	.	.	.
